The assay relates to Trypanosoma brucei. Nature of the assay: Trypanosoma brucei 72 hour study. It counts as functional, organism-based. Further details: scale not given: in the data most compounds retested in dose-response had high values.

The structures appear in SMILES notation. Hit rate of the full screen: of about 66,000 compounds, about 960 (1.5%) showed an effect of 50% or more. The sample as a whole holds a higher share of strong results than the screen did.

On to `COc1ccc(CNC(C)Cn2cccn2)c(OC)c1OC.Cl` (configuration not stated), for which the “Percent Effect” value runs as follows: (30.3 µM, […]) 4.713%; (10 mM, 10 mM as filed; unlikely as a test dose) -54.3%.

As for `COc1cc(CNC(C)Cn2ccnc2)cc2c1OCO2.Cl` (configuration not stated), the “Percent Effect” value (30.3 µM, […]) stood at 4.669%.

As for `COc1cc(CNCC(O)c2ccc(C)cc2)cc2c1OCO2.Cl` (configuration not stated), the “Percent Effect” value (30.3 µM, […]) was determined as 100.7%.

Turning to `COc1cc(CNC(C)Cn2cccn2)cc2c1OCO2.Cl` (configuration not stated), the “Percent Effect” value (30.3 µM, […]) was -1.111%.

For the compound `COc1cc(CNCC(O)c2ccc(F)c(F)c2)cc2c1OCO2` (configuration not stated), the “Percent Effect” value (30 µM, 30.03 µM) was 4.493%.

As to `COc1cc(CNCC(O)c2ccc(C)cc2)cc2c1OCCO2.Cl` (configuration not stated), where the note is “30 µM, 30.03 µM”, the “Percent Effect” value is reported as 42.56%.

As to `COc1cc(CNCC(O)c2cccc(F)c2)cc2c1OCO2.Cl` (configuration not stated), for the setting “30.3 µM, […]”, the “Percent Effect” value was 81.63%.

`Cl.Cl.c1cncc(COC[C@@H]2CCC[C@@]23CNCCO3)c1`: under “30.3 µM, […]”, the “Percent Effect” value is on record as -44.98%.

`CC(C)N1CCC2(CC1)C(=O)N(CCN(C)C)c1ccccc12.O=C(O)C(F)(F)F.O=C(O)C(F)(F)F`: the “Percent Effect” value (30.3 µM, […]) was determined as 5.685%.

Take `O=C(O)C(F)(F)F.O=C(O)C(F)(F)F.O=C(O)C(F)(F)F.c1ccc(CN2CC[C@@H]3[C@@H](CO[C@@H]3CNc3ncccn3)C2)nc1`: the “Percent Effect” value (30.3 µM, […]) was -6.943%.

Turning to `COc1ccc(CN2C[C@@H]3OCCN(c4ncccn4)[C@@H]3C2)cc1.O=C(O)C(F)(F)F.O=C(O)C(F)(F)F`, the “Percent Effect” value (30 µM, 30.03 µM) is -40.73%.

As for `COc1cc2nc(NCc3ccc(C)nc3)nc(N)c2cc1OC`, for the setting “30.3 µM, […]”, the “Percent Effect” value worked out at 100.6%.

Consider `O=C(C[C@@H]1COC[C@H]2CN(C3CCC3)C[C@@H]12)NCc1cccnc1.O=C(O)C(F)(F)F.O=C(O)C(F)(F)F`, for which the “Percent Effect” value (30.3 µM, […]) is reported as 12.19%.

For `COc1ccc(CCNCc2c(C)nn(C)c2N(C)C)cc1OC.Cl`, the “Percent Effect” value (30.3 µM, […]) is recorded as -31.69%.

As to `O=C(c1ccccc1-n1cnnn1)N1CCC2(CC1)OCCO2`, the “Percent Effect” value (30 µM, 30.03 µM) is -25.19%.

Take `O=C(c1ccc(Cl)cc1-n1cnnn1)N1CCC2(CC1)OCCO2`: the “Percent Effect” value (30 µM, 30.03 µM) is listed as -30.99%.

Turning to `O=C(c1cnn2c1OCCC2)N1CCC2(CC1)OCCO2`, under “30 µM, 30.03 µM”, the “Percent Effect” value is on record as 55.16%.

On to `Cn1ccnc1NC[C@@H]1CCC[C@@H]2CN(Cc3cccnc3)C[C@@H]21.O=C(O)C(F)(F)F`, for which the “Percent Effect” value (30.3 µM, […]) was -5.749%.

With `CN1C[C@H](NC(=O)c2cscn2)[C@@H]2OCCC[C@@H]21.O=C(O)C(F)(F)F`, the “Percent Effect” value (30.3 µM, […]) is on record as -88.97%.

Turning to `COCCNC(=O)[C@@]12CCO[C@@H]1CCN(Cc1ccncc1)C2.O=C(O)C(F)(F)F.O=C(O)C(F)(F)F`, the “Percent Effect” value (30 µM, 30.03 µM) came out at 13.68%.

`c1ccc(CO[C@H]2C[C@@H]3CN(Cc4cccnc4)C[C@@H]3C2)cc1`: the “Percent Effect” value (30.3 µM, […]) worked out at 51.09%.

In the case of `Cc1ncc(CN2C[C@H]3C[C@H](OCc4ccccc4)C[C@H]3C2)cn1`, the “Percent Effect” value (30.3 µM, […]) is 6.96%.

Consider `c1ccc(CO[C@H]2C[C@@H]3CN(Cc4cncnc4)C[C@@H]3C2)cc1`, for which the “Percent Effect” value (30.3 µM, […]) was -7.208%.

For the compound `CN(C)CCN1CCN(Cc2nccs2)Cc2cccnc21.O=C(O)C(F)(F)F.O=C(O)C(F)(F)F.O=C(O)C(F)(F)F`, for the setting “30.3 µM, […]”, the “Percent Effect” value was -78.15%.

As for `O=C(NCCc1ccccn1)[C@@]12CCO[C@@H]1CCN(C1CCC1)C2.O=C(O)C(F)(F)F.O=C(O)C(F)(F)F`, the “Percent Effect” value (30.3 µM, […]) turned out to be 7.888%.

As to `O=C(O)C(F)(F)F.O=C(O)C(F)(F)F.c1ccc(OCC2C[C@@H]3[C@@H](C2)OCCN3CC2CCOCC2)nc1` (some centres not stated), under “30.3 µM, […]”, the “Percent Effect” value is reported as -46.45%.

Regarding `CC(C)c1nc(CC(=O)N2CCN(C)CC2c2ccccc2)cs1` (configuration not stated), the “Percent Effect” value (30 µM, 30.03 µM) was -91.57%.

Regarding `CCN1CCN(Cc2nc(CC(C)C)no2)CC1`, where the note is “10 µM”, the “Percent Effect” value is recorded as -12.44%.

`CCN1CCN(Cc2csc(C(C)C)n2)CC1`: where the note is “30.3 µM, […]”, the “Percent Effect” value came to 81.77%.

For the compound `COCCCNc1c(C#N)c2c(c3nncn13)CN(C)CC2.Cl`, the “Percent Effect” value (30 µM, 30.03 µM) is given as -37.83%.

`Cl.Cl.c1ccc(COC[C@H]2CCC[C@@]23CNCCO3)nc1`: for the setting “30.3 µM, […]”, the “Percent Effect” value was -51.33%.

(Values after ChEMBL document CHEMBL3988442, “University of Dundee, Small-Polar-MMV Screening Library” (2021).)
